Results as given in ChEMBL document CHEMBL3988442, “University of Dundee, Small-Polar-MMV Screening Library” (2021).
For some assays here: Results with a measured potency or affinity are listed apart.

Assays:
Design in all cases: scale not given: direction of the effect not stated beside the values
[1] = biological target: Protein translocase subunit SecA (Escherichia coli (strain K12)) (UniProt P10408); test: Assay to Identify E. coli SecA ATPase Inhibitors; format: functional; conditions: 30 µM
[2] = biological target: T1, Ubiquitin-activating enzyme e1, putative (Leishmania donovani (strain BPK282A1)) (UniProt E9BSI1); test: Leishmania donovani Ubiquitin Activating Enzyme (LdE1); format: functional; conditions: 30 µM
T1 sequence (whole entry): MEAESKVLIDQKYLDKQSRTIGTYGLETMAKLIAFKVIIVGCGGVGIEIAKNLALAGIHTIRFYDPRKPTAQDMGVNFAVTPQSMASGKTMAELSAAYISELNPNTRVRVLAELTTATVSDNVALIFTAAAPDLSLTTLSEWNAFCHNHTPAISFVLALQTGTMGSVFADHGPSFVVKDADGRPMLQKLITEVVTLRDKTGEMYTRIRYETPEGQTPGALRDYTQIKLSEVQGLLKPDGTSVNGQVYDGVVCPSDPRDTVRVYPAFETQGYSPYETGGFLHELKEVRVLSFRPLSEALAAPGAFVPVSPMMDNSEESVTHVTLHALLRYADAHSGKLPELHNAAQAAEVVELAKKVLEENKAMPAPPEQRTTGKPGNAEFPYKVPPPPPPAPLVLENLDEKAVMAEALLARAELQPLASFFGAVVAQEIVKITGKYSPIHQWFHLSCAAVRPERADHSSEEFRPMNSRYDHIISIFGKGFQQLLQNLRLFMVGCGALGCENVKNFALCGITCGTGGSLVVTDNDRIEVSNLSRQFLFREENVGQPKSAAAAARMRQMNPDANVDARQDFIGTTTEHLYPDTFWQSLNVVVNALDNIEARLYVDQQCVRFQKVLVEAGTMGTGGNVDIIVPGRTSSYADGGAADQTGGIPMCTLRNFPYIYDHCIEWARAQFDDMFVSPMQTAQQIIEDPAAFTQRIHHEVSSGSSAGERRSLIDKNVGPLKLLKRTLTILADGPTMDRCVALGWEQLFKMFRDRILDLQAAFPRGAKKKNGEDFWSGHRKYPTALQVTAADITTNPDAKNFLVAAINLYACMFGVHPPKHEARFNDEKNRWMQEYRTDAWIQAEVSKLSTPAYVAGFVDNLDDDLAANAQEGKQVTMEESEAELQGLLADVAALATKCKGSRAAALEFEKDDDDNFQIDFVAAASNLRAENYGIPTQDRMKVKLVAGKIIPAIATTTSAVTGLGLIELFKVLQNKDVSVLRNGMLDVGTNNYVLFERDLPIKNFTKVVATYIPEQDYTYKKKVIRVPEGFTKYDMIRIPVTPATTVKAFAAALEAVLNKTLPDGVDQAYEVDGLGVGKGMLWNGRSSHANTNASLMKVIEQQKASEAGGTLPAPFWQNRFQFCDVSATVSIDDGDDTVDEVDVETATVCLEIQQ

[3] = biological target: AMP-activated protein kinase, AMPK (Homo sapiens) (UniProt P54646+O43741+P54619+Q9UGJ0+Q9Y478+Q13131+Q9UGI9); test: AMP-dependent Kinase enzyme assay. An in vitro enzyme assay that detects ADP turnover that is directly proportional to AMPK activity. This uses naive AMPK that is activated during the assay with MK-8722; format: functional; conditions: 30 µM
[4] = biological target: Sialic acid-binding Ig-like lectin 9 (Homo sapiens) (UniProt Q9Y336); test: Hs-Siglec9 ALPHAscreen SOP 20170721; conditions: 10 µM
[5] = tested on: Trypanosoma cruzi; test: Trypanosoma cruzi phosphomannomutase and mannose-1-phosphate guanylyltransferase assay; format: functional; conditions: 10 µM
[6] = biological target: T2, Arginase-2, mitochondrial (Homo sapiens) (UniProt P78540); test: in vitro enzyme assay to detect the production of urea directly proportional to the activity of Arginase II; format: functional; conditions: 33.3 µM; note: in the data most compounds retested in dose-response had high values
T2 sequence (whole entry): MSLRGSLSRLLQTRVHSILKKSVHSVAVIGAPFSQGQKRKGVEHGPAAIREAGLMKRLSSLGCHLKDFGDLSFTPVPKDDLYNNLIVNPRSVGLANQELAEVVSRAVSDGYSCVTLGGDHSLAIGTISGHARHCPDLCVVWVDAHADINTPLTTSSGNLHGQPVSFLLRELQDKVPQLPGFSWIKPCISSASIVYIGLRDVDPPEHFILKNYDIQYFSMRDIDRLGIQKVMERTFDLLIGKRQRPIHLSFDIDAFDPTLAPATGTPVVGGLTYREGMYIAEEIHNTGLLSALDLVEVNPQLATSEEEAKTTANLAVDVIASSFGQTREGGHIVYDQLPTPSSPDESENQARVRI

[7] = biological target: T3, Proteasome subunit beta (Trypanosoma cruzi) (UniProt O96673); test: Trypanosoma cruzi proteasome chymotrypsin-like activity (TcProtChymo) assay.; note: in the data most compounds retested in dose-response had high values; format: functional; conditions: 9.37 µM
T3 sequence (whole entry): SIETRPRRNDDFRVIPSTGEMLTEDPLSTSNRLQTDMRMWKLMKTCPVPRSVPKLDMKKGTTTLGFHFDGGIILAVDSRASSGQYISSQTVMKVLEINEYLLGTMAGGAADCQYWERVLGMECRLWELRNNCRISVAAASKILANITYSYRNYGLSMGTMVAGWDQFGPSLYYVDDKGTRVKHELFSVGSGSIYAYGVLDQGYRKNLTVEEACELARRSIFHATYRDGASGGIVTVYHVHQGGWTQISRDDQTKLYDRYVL

[8] = species: Homo sapiens; test: To identify inhibition of the IFN signalling (Jak-Stat) pathway via expression of an eGFP reporter gene under the control of an IFN-stimulated response element (ISRE) containing MxA promoter.; format: functional; conditions: 30 µM
[9] = biological target: T4, Tyrosyl-tRNA synthetase, putative (Trypanosoma cruzi (strain CL Brener)) (UniProt Q4DSP6); test: Trypanosoma cruzi tyrosyl tRNA synthetase (TcYRS) _High Tyrosine SOP; format: functional; conditions: 30 µM; note: in the data most compounds retested in dose-response had high values
T4 sequence (whole entry): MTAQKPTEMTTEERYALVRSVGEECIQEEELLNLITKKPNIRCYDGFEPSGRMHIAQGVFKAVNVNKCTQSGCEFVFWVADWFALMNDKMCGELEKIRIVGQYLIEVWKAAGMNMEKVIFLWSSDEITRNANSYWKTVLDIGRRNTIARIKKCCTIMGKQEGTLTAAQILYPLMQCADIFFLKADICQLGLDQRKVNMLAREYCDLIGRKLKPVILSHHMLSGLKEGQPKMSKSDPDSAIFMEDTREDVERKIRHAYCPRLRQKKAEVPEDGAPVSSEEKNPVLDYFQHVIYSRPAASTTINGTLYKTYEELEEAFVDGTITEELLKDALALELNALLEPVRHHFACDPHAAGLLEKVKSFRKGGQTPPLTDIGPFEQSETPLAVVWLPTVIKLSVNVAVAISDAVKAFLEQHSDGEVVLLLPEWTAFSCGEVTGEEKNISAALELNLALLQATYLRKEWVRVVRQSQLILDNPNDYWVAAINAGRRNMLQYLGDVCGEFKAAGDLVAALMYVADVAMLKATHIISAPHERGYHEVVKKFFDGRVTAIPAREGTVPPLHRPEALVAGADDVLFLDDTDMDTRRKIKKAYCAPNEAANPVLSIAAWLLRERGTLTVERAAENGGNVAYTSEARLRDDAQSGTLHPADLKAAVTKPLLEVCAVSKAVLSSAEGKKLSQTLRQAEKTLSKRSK

[10] = biological target: T4, Tyrosyl-tRNA synthetase, putative (Trypanosoma cruzi (strain CL Brener)); test: Trypanosoma cruzi tyrosyl tRNA synthetase (TcYRS) SOP; format: functional; conditions: 30 µM
[11] = biological target: Chromo domain-containing protein 1 (Saccharomyces cerevisiae (strain ATCC 204508 / S288c) (Baker's yeast)) (UniProt P32657); test: ScCHD-1 Enzyme Inhibition Assay; format: functional; conditions: 30 µM; note: in the data most compounds retested in dose-response had high values
Chain of Chromo domain-containing protein 1 (Saccharomyces cerevisiae (strain ATCC 204508 / S288c) (Baker's yeast)) (P32657 whole entry, the tested form may be a part): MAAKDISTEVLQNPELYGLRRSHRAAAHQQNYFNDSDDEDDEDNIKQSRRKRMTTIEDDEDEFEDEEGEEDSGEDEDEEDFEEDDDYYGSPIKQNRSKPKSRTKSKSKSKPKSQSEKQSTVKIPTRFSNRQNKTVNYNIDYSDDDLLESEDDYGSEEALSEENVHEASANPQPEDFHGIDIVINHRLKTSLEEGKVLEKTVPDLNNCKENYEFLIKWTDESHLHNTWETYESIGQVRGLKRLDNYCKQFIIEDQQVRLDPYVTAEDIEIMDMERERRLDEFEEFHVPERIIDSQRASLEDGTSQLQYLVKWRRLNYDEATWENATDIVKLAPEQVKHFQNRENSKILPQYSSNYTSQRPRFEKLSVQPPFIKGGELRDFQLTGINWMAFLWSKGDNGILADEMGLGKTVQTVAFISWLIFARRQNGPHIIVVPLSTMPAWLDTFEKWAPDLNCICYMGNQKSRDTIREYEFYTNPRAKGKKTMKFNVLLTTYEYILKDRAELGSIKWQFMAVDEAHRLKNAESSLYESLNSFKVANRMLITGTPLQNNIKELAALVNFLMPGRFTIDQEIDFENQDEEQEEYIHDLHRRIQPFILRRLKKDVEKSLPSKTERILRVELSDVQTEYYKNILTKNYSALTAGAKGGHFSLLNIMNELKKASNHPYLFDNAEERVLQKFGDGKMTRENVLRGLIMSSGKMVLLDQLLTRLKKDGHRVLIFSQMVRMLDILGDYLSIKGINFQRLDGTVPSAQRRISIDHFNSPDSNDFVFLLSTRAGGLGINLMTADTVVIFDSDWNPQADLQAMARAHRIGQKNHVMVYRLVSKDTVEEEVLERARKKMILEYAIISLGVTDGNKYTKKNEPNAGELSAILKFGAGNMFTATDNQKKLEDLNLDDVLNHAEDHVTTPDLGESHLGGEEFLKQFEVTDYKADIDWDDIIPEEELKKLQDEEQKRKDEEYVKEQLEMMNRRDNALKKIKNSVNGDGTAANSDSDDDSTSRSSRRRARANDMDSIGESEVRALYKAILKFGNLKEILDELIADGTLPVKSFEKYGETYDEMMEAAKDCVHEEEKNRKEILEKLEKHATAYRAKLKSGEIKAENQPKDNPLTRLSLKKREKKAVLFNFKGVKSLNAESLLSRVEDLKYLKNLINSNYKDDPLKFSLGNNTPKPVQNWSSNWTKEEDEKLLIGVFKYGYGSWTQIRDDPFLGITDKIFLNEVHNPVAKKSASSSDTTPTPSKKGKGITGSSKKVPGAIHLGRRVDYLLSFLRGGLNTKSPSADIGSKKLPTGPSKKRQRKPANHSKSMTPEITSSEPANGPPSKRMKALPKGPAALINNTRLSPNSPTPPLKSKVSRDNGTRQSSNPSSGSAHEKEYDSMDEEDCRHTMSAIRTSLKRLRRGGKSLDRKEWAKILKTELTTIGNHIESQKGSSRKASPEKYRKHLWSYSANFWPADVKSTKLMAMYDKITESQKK

Chain of Protein translocase subunit SecA (Escherichia coli (strain K12)) (P10408 whole entry): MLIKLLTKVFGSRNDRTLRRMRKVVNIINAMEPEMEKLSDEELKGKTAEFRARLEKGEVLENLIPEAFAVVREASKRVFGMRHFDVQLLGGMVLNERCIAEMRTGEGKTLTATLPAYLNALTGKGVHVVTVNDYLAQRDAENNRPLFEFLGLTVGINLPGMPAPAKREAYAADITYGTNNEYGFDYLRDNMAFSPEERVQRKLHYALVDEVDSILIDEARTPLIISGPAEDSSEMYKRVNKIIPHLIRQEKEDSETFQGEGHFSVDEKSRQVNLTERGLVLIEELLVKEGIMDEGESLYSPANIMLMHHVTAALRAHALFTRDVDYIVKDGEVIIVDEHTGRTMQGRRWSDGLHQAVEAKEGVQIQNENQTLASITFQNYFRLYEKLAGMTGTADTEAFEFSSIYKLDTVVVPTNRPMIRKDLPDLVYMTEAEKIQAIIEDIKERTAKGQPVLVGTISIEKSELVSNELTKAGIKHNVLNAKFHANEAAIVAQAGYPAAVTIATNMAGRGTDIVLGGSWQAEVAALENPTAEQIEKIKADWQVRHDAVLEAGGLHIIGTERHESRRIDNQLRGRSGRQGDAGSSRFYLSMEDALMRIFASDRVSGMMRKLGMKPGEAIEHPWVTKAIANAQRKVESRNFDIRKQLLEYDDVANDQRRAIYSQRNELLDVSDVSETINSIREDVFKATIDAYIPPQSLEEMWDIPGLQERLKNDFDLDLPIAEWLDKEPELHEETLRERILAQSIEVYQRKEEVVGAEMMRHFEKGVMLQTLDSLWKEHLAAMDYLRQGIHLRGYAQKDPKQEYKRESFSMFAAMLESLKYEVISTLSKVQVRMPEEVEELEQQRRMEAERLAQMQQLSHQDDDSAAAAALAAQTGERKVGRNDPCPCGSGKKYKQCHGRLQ
Chain of Sialic acid-binding Ig-like lectin 9 (Homo sapiens) (Q9Y336 whole entry): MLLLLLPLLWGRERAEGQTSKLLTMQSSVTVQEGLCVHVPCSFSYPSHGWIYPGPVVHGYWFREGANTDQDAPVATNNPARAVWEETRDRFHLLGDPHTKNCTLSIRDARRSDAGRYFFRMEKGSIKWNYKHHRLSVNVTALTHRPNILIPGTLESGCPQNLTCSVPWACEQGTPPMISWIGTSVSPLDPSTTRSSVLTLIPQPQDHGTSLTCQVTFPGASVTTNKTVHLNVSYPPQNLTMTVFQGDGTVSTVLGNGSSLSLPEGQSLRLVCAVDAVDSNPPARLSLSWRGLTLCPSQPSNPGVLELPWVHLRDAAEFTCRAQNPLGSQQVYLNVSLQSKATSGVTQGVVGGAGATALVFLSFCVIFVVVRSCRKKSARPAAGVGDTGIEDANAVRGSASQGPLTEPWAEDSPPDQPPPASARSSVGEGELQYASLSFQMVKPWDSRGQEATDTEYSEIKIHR

Row | SMILES | Percent Effect [1] | Percent Effect [2] | Percent Effect [3] | Percent Effect [4] | Percent Effect [5] | Percent Effect [6] | Percent Effect [7] | Percent Effect [8] | Percent Effect [9] | Percent Effect [10] | Percent Effect [11]
1 | CCc1nnc2n1CCN(C(=O)c1ccc(-c3ccco3)nc1C)C2 | -6.22% | 17.7% | -3.04% | 13.8% | 5.57% | -2.28% | 12.5% | 2.35% | 10.3% | 16.5% | -9.52%
2 | CC1CN=C(N2CCN(C(=O)Nc3nc(-c4ccccc4)ns3)CC2)S1 (stereo not given) | -9.42% | -5.41% | 7.75% | -5.9% | -2.25% | -3.23% | 3.35% | 38.4% | -2.15% | -6.17% | -0.289%
3 | O=S(=O)(Cc1ccccc1)N1CCCn2cnc(CN3CCCC3)c2C1 | -3.85% | 8% | 20.1% | -0.361% | -4.44% | -57.5% | 5.3% | -10% | 6.25% | -7.5% | -6.67%
4 | CC(C)COC(C)C(=O)NCc1cc(F)cc(F)c1 (stereo not given) | -1.7% | 2.6% | 8.53% | 10.1% | 1.47% | 2.32% | -0.728% | 21.9% | 2.86% | 2.35% | -5.87%
5 | Cc1cnn(CC2CN(Cc3nccn3C)CCO2)c1 (stereo not given) | -2.86% | 5.41% | -4.03% | 2.01% | -1.95% | 3.14% | 1.44% | 8.74% | 6.93% | 11% | -1.23%
6 | CCc1n[nH]c(C2CN(CCc3ccncc3)CCO2)n1 (stereo not given) | -6.01% | 3.8% | 7.99% | 7.24% | 0.103% | 0.215% | 1.72% | 14% | 1.04% | 7.59% | -9.31%
7 | CN(Cc1ccccc1)C1COC2(CCN(Cc3nccs3)CC2)C1 (stereo not given) | -6.64% | 13.3% | -9.84% | 1.43% | 3.09% | -51.1% | 4.79% | -4.42% | 4.17% | 7.5% | -9.89%
8 | COc1ccc(CN2CC[C@H](NC(C)=O)[C@@H](O)CC2)c(OC)c1 | -4.21% | 4.05% | 9.24% | 3.43% | 2.77% | -2.55% | 13.6% | 13% | -1.07% | 1.3% | -12.5%
9 | CS(=O)(=O)N1CCC(Oc2ccc(C(=O)N3CCSCC3)cc2Cl)CC1 | -2.47% | 9.72% | 3.27% | 18.5% | 4.37% | -2.21% | 3.86% | 25.7% | 3.16% | 7.69% | -2.42%
10 | N#Cc1ccc(C2CC(=O)Nc3c2cnn3C2CCCC2)cc1 (stereo not given) | -3.53% | 13.3% | 0.53% | 17.4% | 4.77% | 19.3% | 3.66% | 6.86% | 1.64% | 8.64% | -14.9%
